Inconclusive results are not listed. Calls of active or inactive are those of the source. Calls come from the whole dose curve; as a rule, active = well fitted inhibition curve with a large enough effect; inconclusive = small, poorly fitted or top-dose-only effect; inactive = flat fitted curve, though single readings scatter.
Assay: qHTS for Inhibitors of Plasmodium falciparum (DD2) proliferation (AID 504314);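 note: parasite DNA measured by SYBR Green fluorescence after red cell lysis; plate controls were DMSO vehicle for no effect and artemisinin wells for full effect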
Settings: P. falciparum Dd2 in erythrocytes, SYBR Green growth, 72 h; series mostly up to 1.12 µM; activity, negative = inhibition: at the top concentration
In short: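 Erythrocytes infected with P. falciparum Dd2 (0.3% parasitemia, 2.5% hematocrit) exposed to compound 72 h at 37C, 5% CO2. Parasite DNA quantified by SYBR Green fluorescence after saponin/Triton lysis overnight; normalized to 0.29 uM artemisinin and DMSO.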

Potency, inactive:
C=CCN1c2ccccc2[C@]23C[C@@H](C(=O)OC)N(C(=O)CC(C)C)C2=NC(C(=O)OC)=C(C(=O)OC)[C@H]13, CCCCC1=CC2=C(c3ccco3)C(=O)C(C)(OC(=O)c3ccc(OC)cc3)C(=O)C2=CN1CCCCO (stereo not drawn), COC(=O)CCCC1=CC2=CC(=O)C(C)(OC(=O)c3cccs3)C(=O)C2=CN1CCCCO (stereo not drawn)

activity, negative = inhibition, inactive:
CC#CCN1c2ccccc2[C@]23C[C@@H](C(=O)OC)N(S(=O)(=O)CCCC)C2=NC(C(=O)OC)=C(C(=O)OC)[C@H]13 3.13%, COC(=O)C1=C(C(=O)OC)[C@@H]2N(C)c3ccccc3[C@@]23C[C@@H](C(=O)OC)N(S(=O)(=O)c2ccc([N+](=O)[O-])cc2)C3=N1 0.927%, CCN1C(=O)N[C@@H](c2ccco2)C(C(C)=O)=C1C 0.441%, CCCCC1=CC2=CC(=O)C(C)(OC(=O)CC)C(=O)C2=CN1C1CCCCC1 (stereo not drawn) 2.06%, COCC(=O)N1CCc2nc(-c3ccc(OC)cc3C)c3c(c2C1)CO[C@@H](c1ccccc1)C3 4%, C=CCN1c2ccccc2[C@]23C[C@@H](C(=O)OC)N(S(=O)(=O)c4ccc([N+](=O)[O-])cc4)C2=NC(C(=O)OC)=C(C(=O)OC)[C@H]13 -6.67%, CCCCc1nc2c(c3c1C[C@H](C)OC3)CN(C(=O)N[C@H](C(=O)OC)C(C)C)CC2 1.64%, CC#CCN1c2ccccc2[C@]23C[C@@H](C(=O)OC)N(S(=O)(=O)c4ccc(C(F)(F)F)cc4)C2=NC(C(=O)OC)=C(C(=O)OC)[C@H]13 0.703%, COC(=O)C1=C(C(=O)OC)[C@@H]2Nc3ccccc3[C@@]23C[C@@H](C(=O)OC)N(S(=O)(=O)c2ccc(Br)cc2)C3=N1 1.96%, CC#CCN1c2ccccc2[C@]23C[C@@H](C(=O)OC)N(S(=O)(=O)c4ccc(Br)cc4)C2=NC(C(=O)OC)=C(C(=O)OC)[C@H]13 1.71%, C=CC[C@]1(C(=O)OC)C=C[C@H](C)[C@@H](c2ccccc2)N1C(=O)C(F)(F)F -3.67% [at 6.11 µM], CCOC(=O)CN1C(=O)NC(c2cccc(C(F)(F)F)c2)C(C(C)=O)=C1C (stereo not drawn) 1.41% [at 6.11 µM], CC1(OC(=O)CCc2ccccc2)C(=O)C=C2C=C(c3ccc(C#N)cc3)N(C3CCCCC3)C=C2C1=O (stereo not drawn) -0.085%, C[C@H]1Cc2c(-c3ccccc3)nc3c(c2CO1)CN(C(=O)C1CCCCC1)CC3 -1.87%, CC#CCN1c2ccccc2[C@]23C[C@@H](C(=O)OC)N(S(=O)(=O)c4ccc(C)cc4)C2=NC(C(=O)OC)=C(C(=O)OC)[C@H]13 5.37%, Nc1ccccc1C(=O)C=Cc1ccccc1 -18.2% [at 6.11 µM], COC(=O)C1=C(C(=O)OC)[C@@H]2N(C)c3ccc(OC)cc3[C@@]23C[C@@H](C(=O)OC)N(C(=O)c2ccc(Br)cc2)C3=N1 -0.201%, COC/C=C/C1=CC2=CC(=O)C(C)(OC(=O)c3cnc4ccccc4n3)C(=O)C2=CN1c1cccc(C#N)c1 (stereo not drawn) 1.99%, COC(=O)C1=C(C(=O)OC)[C@@H]2N(C)c3ccccc3[C@@]23C[C@@H](C(=O)OC)N(S(=O)(=O)c2ccc(Br)cc2)C3=N1 -6.01%, CCCCC1=CC2=CC(=O)C(C)(OC(=O)CC)C(=O)C2=CN1Cc1ccco1 (stereo not drawn) -4.52%, COC(=O)CCC(=O)OC1(C)C(=O)C2=CN(CC3CC3)C(c3ccc(OC)cc3)=CC2=C(Br)C1=O (stereo not drawn) 3.03%, COC(=O)C1=C(C)N(Cc2ccccc2)C(=O)NC1c1ccco1 (stereo not drawn) -3.36% [at 6.11 µM], CC#CCN1c2ccccc2[C@]23C[C@@H](C(=O)OC)N(S(=O)(=O)c4ccc(OC)cc4)C2=NC(C(=O)OC)=C(C(=O)OC)[C@H]13 1.12%, C=CC1=C2C=C(C3CC3)N(CCCCO)C=C2C(=O)C(C)(OC(=O)c2ccco2)C1=O (stereo not drawn) -0.103%, COC(=O)CCC(=O)OC1(C)C(=O)C2=CN(CC(C)C)C(c3ccc(OC)cc3)=CC2=C(Br)C1=O (stereo not drawn) -1.93%, CCN1C(=O)N[C@@H](c2cccc(F)c2)C(C(=O)OC)=C1C 5.38%, COC(=O)CCCC1=CC2=CC(=O)C(C)(OC(=O)c3cccs3)C(=O)C2=CN1Cc1ccc2c(c1)OCO2 (stereo not drawn) 1.86%, COCCN1C(=O)N[C@@H](c2cccc(F)c2)C(C(C)=O)=C1C -0.864%, CC(CCN1CCCc2nc(C)c(C)cc21)=NO[C@H](C)c1cn([C@@H]2COC[C@@H]2O)nn1 -1.85% [at 6.11 µM], COC(=O)C1=C(C(=O)OC)[C@@H]2N(C)c3ccccc3[C@@]23C[C@@H](C(=O)OC)N(S(=O)(=O)c2ccc(C(F)(F)F)cc2)C3=N1 -3.92%

Source: PubChem BioAssay (NCATS)
